# D2 ag-1: activates the human D2 dopamine receptor | actives 0.53% (n = 340,000) | P14416 | HEK293 T-REx D2 cells, calcium flux agonist mode | activation, % at 2 µM | AID 485358;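 active = activation over 3 SD above normal in the single-dose calcium agonist read, cut at about 30% in these data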; note: 0% is about no effect
# Target sequence (P14416 whole entry, looked up): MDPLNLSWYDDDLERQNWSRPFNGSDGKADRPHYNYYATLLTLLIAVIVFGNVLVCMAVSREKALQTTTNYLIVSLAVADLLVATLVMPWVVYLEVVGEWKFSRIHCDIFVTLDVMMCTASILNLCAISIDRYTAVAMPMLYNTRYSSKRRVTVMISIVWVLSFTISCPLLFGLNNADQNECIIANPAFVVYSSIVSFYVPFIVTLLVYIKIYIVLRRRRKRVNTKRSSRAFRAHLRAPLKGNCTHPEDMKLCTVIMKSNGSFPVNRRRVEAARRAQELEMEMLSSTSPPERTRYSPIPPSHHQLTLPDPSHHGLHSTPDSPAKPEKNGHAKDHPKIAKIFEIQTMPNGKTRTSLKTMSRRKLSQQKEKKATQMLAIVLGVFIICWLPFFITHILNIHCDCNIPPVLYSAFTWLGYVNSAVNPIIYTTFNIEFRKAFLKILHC
#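 HEK293 Trex D2 cells, tetracycline-induced, o/n 30 C 5% CO2; no-wash Ca dye, RT 30–90 min; 10-cycle baseline, 23 nl cpd added, kinetic Ca read 180 s; agonist hits = positive Ca response.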
# D2 antag: D2 dopamine receptor (human) antagonism. P14416. HEK293 TREx D2 cells, calcium flux, dopamine EC80. inhibition, % at 10 µM. actives 2% (n = 340,000). AID 485344; in the data active = inhibition above about 30%; inactive = below that, where a call was filed; note: 0% is about no effect
#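 Cells plated overnight at 30 C with tetracycline; no-wash calcium dye, 30–90 min RT; 10 s baseline; compound pinned; 180 s read; EC80 dopamine added; another 180 s read.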
# D2 PAM-1: positive allosteric modulators of human D2 dopamine receptor; actives 0.23% (n = 360,000); DiscoveRx D2 beta-arrestin cells, luminescence, 90 min; 100% = 57 uM dopamine signal; potentiation, % (no concentration beside the values); in the data active = potentiation above about 50%; inconclusive = mostly about 30% to 49%
#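 PathHunter D2 cells, attached overnight at 37 deg C, received compound in DMSO plus dopamine at EC20 (50 nM final) for 90 min at 37 deg C. Beta-arrestin recruitment was read as luminescence after 1 h with detection reagent at ambient temperature.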
# D2 PAM-2: positively modulates the human D2 dopamine receptor allosterically; P14416; actives 0.34% (n = 340,000); potentiation, % at 10 µM; HEK293 T-REx D2, calcium flux, EC20 dopamine potentiation;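 active = potentiation over 3 SD above the plate norm, cut at about 30% in these data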; note: 0% is about no effect
#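 Potentiation of an EC20 dopamine calcium response is measured in a force-coupled, tetracycline-inducible Hek293 Trex D2 line. Compound-only kinetic reads over 180 s flag agonists before dopamine addition.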
# D2 ag-2: agonists of human D2 dopamine receptor (beta-arrestin) | P14416 | DiscoveRx PathHunter D2 beta-arrestin, luminescence, 90 min; 100% = 57 uM dopamine signal | activation, % (concentration not given with the values) | actives 0.084% (n = 360,000) | AID 624465; in the data active = activation above about 40%; inconclusive = between about 15% and that limit
#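 Agonist mode: compounds alone added to overnight-plated D2 PathHunter cells for 90 min at 37 C, with 57 uM final dopamine (EC100) defining full response. Beta-arrestin recruitment detected by chemiluminescent reagent, read after 1 h at ambient temperature.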
# Starred values were filed as active, the others as inactive; ? = inconclusive; . = no result given. An excerpt weighted towards active compounds, which were near 2.4% of everything screened.
SMILES,D2 ag-1,D2 antag,D2 PAM-1,D2 PAM-2,D2 ag-2
CN1C[C@@H]2[C@@H]3C(=O)N(Cc4ccccc4)C(=O)[C@@H]3[C@](Cc3ccccc3)(C1=O)N2C(=O)c1ccc(F)cc1,.,.,-1,.,-1
CCOC(=O)N1CCc2c(sc3c2c(=O)n(CCc2ccccc2)c(=O)n3CC(=O)Nc2ccccc2C)C1,0,.,.,3,.
Cc1ccc2nc3c(cc(C#N)c(=O)n3-c3nnc(SCc4ccc(F)cc4)s3)c(=O)n2c1,0,.,.,2,.
CC(=O)Nc1ccc(S(=O)(=O)NCC2CCCO2)cc1 (configuration not stated),.,.,-2,.,1
CCc1nc2ccc(C(=O)Nc3cc(-c4ccccc4)ccc3OC)cn2c1N(C=O)CCC(C)C,.,.,-2,.,134*
Nc1cc(N)nc(SCc2ccccc2)n1,0,-14,0,-11,0
COc1ccccc1Nc1nn2c(=O)c3ccc(C(=O)NCc4cccnc4)cc3nc2s1,0,-18,.,30*,.
Nc1nc(Nc2ccccc2F)nc(N2CCCC2)c1[N+](=O)[O-],0,-7,0,7,-2
Cn1nccc1NC(=O)Nc1ccc(Cl)cc1,0,43*,-1,-10,-1
COc1ccccc1N1CCN(C(=O)c2ccoc2C)CC1,1,35*,-5,-6,0
C=CCc1ccccc1OCc1nc2ccccc2n1CC,0,.,.,-10,.
CCOc1ccc(C(=O)NCC(=O)OCc2c(C)noc2C)cc1OCC,2,37*,-16,-4,-2
CCc1ccc2ncc3c(-c4ccccc4)nn(-c4ccccc4)c3c2c1,-1,.,.,15,.
CCC(Oc1ccccc1)C(=O)Nc1ccccc1C(=O)N1CCCCC1 (configuration not stated),0,-13,69*,-14,-2
O=c1cc(CN2CCN(Cc3ccccc3)CC2)c2ccc(O)cc2o1,-1,4,-24,-19,-5
Cc1cccc(/C(N)=N/OC(=O)c2ccco2)c1,0,1,56*,-4,13
CCOc1ccc(CN2C(=O)C(=O)c3cccc(C)c32)cc1OC,-1,.,.,-7,.
C[C@H]1CNC(=O)c2c(C(=O)N[C@@H](Cc3c[nH]c4ccccc34)C(=O)OC(C)(C)C)ncn21,.,.,-4,.,-2
CCN(C(=O)COC(=O)c1c(-c2ccccc2)noc1C)c1c(N)n(Cc2ccccc2)c(=O)[nH]c1=O,.,.,-8,.,1
CN1C(=O)c2oc3ccccc3c(=O)c2C1c1cccnc1 (configuration not stated),.,.,-7,.,-2
CCc1ccc(/C=N/NC(=O)c2cc(-c3ccccc3OC)nc3ccccc23)s1,0,35*,-14,-10,-4
Cc1cccc(NC(=O)CCNC(=O)c2ccccc2)c1,-4,35*,-2,6,0
Cc1ccccc1CSc1cn(CC(=O)N2CCCC2)c2ccccc12,1,.,.,5,.
COCc1nnc(NC(=O)c2ccc(OC)cc2OC)s1,-1,39*,-6,38*,-5
O=C1N[C@@H](Cc2ccccc2)[C@@H](c2ccco2)O1,-1,32*,2,14,-1
SMILES,D2 ag-1,D2 antag,D2 PAM-1,D2 PAM-2,D2 ag-2
Cc1ccccc1NC1=NC(=S)N(CC(N)=O)C12CCOC(C)(C)C2 (configuration not stated),1,44*,-6,-8,-3
COc1ccc(C(=O)NCCC2=CCCCC2)cc1,0,-8,-24,-6,-6
CCn1c(SCC(=O)Nc2ccc(C(=O)OC)cc2)nc2cccnc21,-1,-1,-11,35*,-2
COc1cccc(OC)c1C(=O)NCCSC1CCCCC1,-2,41*,2,-6,1
O=C(CSc1nnc(C2CC2)n1Cc1ccccc1)c1ccc(S(=O)(=O)N2CCOCC2)cc1,-3,46*,6,10,1
Cc1cc(C)n(-c2nc3cc(Cl)c(Cl)cc3nc2Nc2ccc(F)cc2C)n1,1,.,.,-7,.
COC(=O)C(NC(=O)c1ccco1)(Nc1cc(C)ccn1)C(F)(F)F (configuration not stated),0,-10,-2,8,3
Cc1cc(C)c2ccc(N)nc2c1O,1,-14,-11,-6,0
CCCCc1ccc(NC(=S)NCCc2ccc(F)cc2)cc1,0,30*,-11,-25,0
COc1ccccc1CNC(=O)CCCNC(=O)c1ccc(Cl)cc1,0,-19,-9,30*,0
COc1ccc(CNC(=O)C2CCN(S(=O)(=O)c3ccc4c(ccn4C)c3)CC2)cc1,0,.,.,-1,.
CCOC(=O)c1c(NC(=O)C[n+]2ccccc2)sc2c1CCCC2,0,46*,-39,-22,-4
COc1ccc(C(CNC(=O)c2oc3c(Cl)cccc3c2C)N2CCCC2)cc1 (configuration not stated),0,39*,-45,-21,-4
Cc1occc1C(=O)NNC(=O)c1nn(C)c(=O)c2ccccc12,0,-13,0,31*,-2
Oc1sc(C=Nc2ccccc2)c2ccccc12,36*,-11,24,-2,6
CCN1CCN(c2nc(Nc3ccc(C)c(C)c3)nc(N)c2[N+](=O)[O-])CC1,-2,51*,-15,-22,-6
O=C(N/N=C/c1ccccc1O)C1CC(=O)N(c2ccc(Cl)cc2)C1 (configuration not stated),0,35*,-19,-23,3
OCC[C@@H]1C[C@H](O)[C@@H](O)[C@@]2(Cc3ccccc3CO2)O1,-1,5,-14,3,-2
CCC(C)NS(=O)(=O)c1ccc(OCC(=O)Nc2ccc3c(c2)OCCO3)cc1 (configuration not stated),0,6,-1,48*,-1
O=C(CSc1n[nH]c(-c2ccccc2)n1)NCCc1ccccc1,0,.,.,.,.
COc1ccc(CCNC(=O)c2cc3c(-c4ccc(OC)c(OC)c4)nn(C)c3s2)cc1OC,0,.,.,-4,.
COc1cc2[nH]c(C(=O)NCc3ccccc3)cc2c(OC)c1OC,-1,84*,-21,-15,1
Cc1cc2oc(C(=O)Nc3c(C(=O)Nc4ccccc4)oc4ccccc34)cc(=O)c2cc1C,-1,.,.,9,.

# Screening results: PubChem BioAssay, National Center for Advancing Translational Sciences (NCATS)
